From PubChem BioAssay (NCI)
This is part of a sample that, as a whole, favours compounds with a hit. Of some 83,000 tested, about 20% had one in any assay.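 Percent growth is the endpoint: 0 to 100 indicates growth inhibition (40 means 60% inhibition), 0 means no net growth, and negative values indicate cell death.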 Calls of active or inactive are those of the source.

Test system: PC-3 prostate
Assay: NCI-60 one-dose screen, 48 h (100 = growth as untreated, 0 = no growth, -100 = all killed)
Conditions: 10 µM unless noted
Method: Growth inhibition of the PC-3 human tumor cell line is measured as a screen for anti-cancer activity. Cells are grown in 96 well plates and exposed to the test compound for 48 hours. Compounds are tested at a single concentration, which is 10^-5 M for most compounds. The reported endpoint is percent growth (GI% or GIPRCNT), where numbers from 0 - 100% represent growth inhibition, and numbers from -100% - 0 represent cell death. For example, a value of 40 represents 60% growth inhibition. A value of 0 means no net growth occurred over the course of the experiment. A value of -40 indicates 40% of cells at the beginning of the experiment died by the end of the experiment. A value of -100 means all cells are dead at the end of the experiment.
NCI-60 Human Tumor Cell Lines Screen was performed using the standard one-dose NCI protocol, which is described in more detail at https://dtp.cancer.gov/discovery_development/nci-60/default.htm.
Compounds with GIPRCNT values below 10 were considered active. Activity score was based on GIPRCNT using the following formula: […]
Score is 0 for GIPRCNT values of 100 or above, 50 for GIPRCNT values of 0, and 100 for GIPRCNT values of -100.

SMILES | growth
CCOC(=O)c1c(NC(=O)c2ccc(C(F)(F)F)cc2)sc2c3c(ccc12)OCN(C)C3 | 65.3% (inactive)
C#Cc1nc(C(=O)NCCCCCCC(=O)NO)cs1 | 14.3% (inactive)
Oc1[nH]c2ccc(Cl)cc2c1N=Nc1nc(N=Nc2c(O)[nH]c3ccc(Cl)cc23)nc(N2CCCCC2)n1 | 19.5% (inactive)
O=c1c2ccccc2cc2n1CCN=C2c1ccccc1 | 96.5% (inactive)
O=C(COc1ccc(/C=C2\C(=O)Nc3cc(Cl)ccc32)cc1)Nc1ccc(Cl)cc1 | 54.5% (inactive)
O=C(CCCCCCN1CC(=O)N2[C@@H](c3cccs3)c3[nH]c4ccccc4c3C[C@H]2C1=O)NO | 86.2% (inactive)
C#C[C@]1(O)CC[C@H]2[C@@H]3CC=C4c5sc(Nc6ccc(C)cn6)nc5CC[C@]4(C)[C@H]3CC[C@@]21C | -27.3% (active)
O=C(CCCCCCNC(=O)C(O)(O)C(F)(F)F)Nc1ccc(-c2ccccc2)cc1 | 28.7% (inactive)
COC(=O)c1cccc(NC2=C(Cl)C(=O)c3nc(C)ccc3C2=O)c1 | 85.4% (inactive)
CCN(CC)c1ccc(/C=N/NC(=O)c2ccc(NS(C)(=O)=O)cc2)cc1 | 37.2% (inactive)
CCCN1C=C/C(=C\C(=O)n2ccc3ccccc32)c2ccccc21 | 73.7% (inactive)
CCOC(=O)c1ccccc1NC1=C(Cl)C(=O)c2nc(C)ccc2C1=O | 96.8% (inactive)
Cc1ccc(C(=O)CSc2nc3ccccc3c(=O)n2C)cc1 | 88.5% (inactive)
CC1=C(C)C(=O)C(Nc2cccc(C(=O)OC(C)(C)C)c2)=CC1=O | 76.7% (inactive)
CN1CCN(CCNc2nc(-c3cccc(NS(=O)(=O)c4cccc5c(N(C)C)cccc45)c3)cs2)CC1 | 65.5% (inactive)
CN1CCN(c2ccc(Nc3nc(NCCNS(=O)(=O)c4ccccc4)c4sccc4n3)cc2)CC1 | 95.4% (inactive)
CCOC(=O)C1=C(C)NC(C)=C(C(=O)OCc2ccccc2)C1c1cccc(C#N)c1 (stereo not given) | 33.1% (inactive)
C/C(CC1(O)C(=O)Nc2ccccc21)=N\O (stereo not given) | 88.6% (inactive)
CCCCCCN1C=C/C(=C\C(=O)n2ccc3ccccc32)c2ccccc21 | 58.6% (inactive)
Cn1c2nc3ccccc3c-2cc2ccccc21 | 46.2% (inactive)

SMILES | growth
CCN(CC)c1ccc(/C=N/NC(=O)c2ccc(S(N)(=O)=O)cc2)c(O)c1 | 34.9% (inactive)
O=C(NNc1nc2cc(F)cc(F)c2n2cccc12)c1cccnn1 | 30.7% (inactive)
O=C(CSc1nc2ccccc2c(=O)n1-c1ccc(Cl)cc1)N/N=C/c1ccc(Oc2ccc(Cl)cc2)cc1 | 0.803% (active)
NCCNC(=O)c1cccc(COc2ccccc2NC(=O)c2cc(Cl)c(Cl)[nH]2)c1 | 102% (inactive)
C/C(=N\NC(N)=S)c1nnn(-c2ccc([N+](=O)[O-])cc2)c1C | 90.8% (inactive)
COc1ccc(-c2nc(C#N)c(N3CCC(S(=O)(=O)N4CCOCC4)CC3)o2)cc1 | 98.2% (inactive)
Cc1ccc(/C(N)=N/C(N)=N/c2nc3ccccc3s2)cc1 | 63.5% (inactive)
NC1[C@H]2CN(c3cnc(C(=O)Nc4cc(F)cc5cccnc45)cn3)C[C@@H]12 (stereo not given in full) | 65.7% (inactive)
Cn1cc(C2=C(c3coc4cc(Br)ccc34)C(=O)NC2=O)c2ccccc21 | 69.3% (inactive)
CC(O)c1cccc(/C(N)=N/C(N)=N/c2nc3ccccc3s2)c1 (stereo not given) | 64.9% (inactive)
CNCCN(C)c1ccc(Nc2cc(NC3CC3)n3ncc(C#N)c3n2)cc1NC(C)=O | 10.7% (inactive)
CCS(=O)(=O)Nc1ccc(C(=O)CC2(O)C(=O)Nc3ccccc32)cc1 (stereo not given) | 92.4% (inactive)
Clc1ccc2[nH]cc(-c3nn4cc(-c5ccncc5)nc4s3)c2c1 | 9.36% (active)
CC(=O)C1=C(C)NC(NNc2ccccc2)=NC1c1ccc([N+](=O)[O-])cc1 (stereo not given) | 79.3% (inactive)
O=S1SC(c2ccccc2)=NN1c1cc(F)cc(F)c1 (stereo not given) | 13.3% (inactive)
COCCOc1ccc2ncc(C#Cc3cncc(C(=O)Nc4ccc(CN5CCN(C)CC5)c(C(F)(F)F)c4)c3)n2n1 | 35% (inactive)
O=C(/C=C/Nc1ccc(S(=O)(=O)Nc2ncccn2)cc1)c1ccc(N=Cc2c(O)[nH]c3ccccc23)cc1 | 101% (inactive)
Cc1ccc(C(=O)CSc2nnc(-c3ccc(-c4ccc(Cl)cc4)nc3C)o2)cc1 | 94.6% (inactive)
COc1ccc(CC(C)=C(c2ccc(OCCN3CCCC3)cc2)c2ccc(OCCN3CCCC3)cc2)cc1 | -73.2% (active)
C#CCOc1ccccc1/C=N/Nc1nc(-c2ccc(Cl)cc2)cs1 | 86.5% (inactive)
